High-throughput results (PubChem)
Vc quorum ag-1: inducers of Vibrio cholerae quorum light production without autoinducers; activation, % at 18.7 µM; hit rate 0.16% among 350,000; AID 588436; V. cholerae BH1578 lux reporter, luminescence, 6 h; in the data active = activation mostly above about 9.7%, no sharp cut-off
PrPC TRFRET: inhibitors of human cell surface prion protein PrPC; inhibition, % at 13.8 µM; hit rate 0.43% among 370,000; TR-FRET read-out; AID 720596; P04156; in the data active = inhibition above about 24%; also: 0% = median of the test wells and 100% = reference compound wells
CCHF vOTU inh: blocks the CCHF virus ovarian tumor domain protease; inhibition, % at 11.5 µM; hit rate 0.55% among 370,000; CCHFV vOTU protease, Pep-AMC fluorescence; in the data active = inhibition above about 30%; also: 0% = vehicle wells with enzyme and 100% = no enzyme wells
VHR inh abs: inhibitors of human VHR1 phosphatase (DUSP3) | AID 1654 | P51452 | recombinant VHR phosphatase, pNPP absorbance | hit rate 0.52% among 290,000 | inhibition, % at 13.3 µM; in the data active = inhibition above about 50%
Target sequence (P51452 whole entry, looked up): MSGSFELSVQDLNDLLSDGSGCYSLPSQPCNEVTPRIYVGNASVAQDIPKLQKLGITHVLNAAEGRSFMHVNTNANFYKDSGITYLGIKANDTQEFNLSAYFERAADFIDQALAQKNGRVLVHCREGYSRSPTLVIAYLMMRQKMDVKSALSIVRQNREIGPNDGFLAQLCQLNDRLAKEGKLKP
Yp Topo-I inh: blocks Yersinia pestis topoisomerase I activity; Y. pestis Topo-I cleavage product accumulation, plate reader; activity, % at 10 µM; hit rate 0.064% among 360,000; AID 504884; in the data active = activity above about 50%, passing the limit was not always enough
MazEF act: MazEF (E. coli) toxin RNase activation; FAM/BHQ RNA-DNA oligo cleavage fluorescence, 5 h; hit rate 0.32% among 350,000; P0AE70; activation, % at 20 µM; in the data active = activation above about 50%
Target sequence (P0AE70 whole entry, looked up): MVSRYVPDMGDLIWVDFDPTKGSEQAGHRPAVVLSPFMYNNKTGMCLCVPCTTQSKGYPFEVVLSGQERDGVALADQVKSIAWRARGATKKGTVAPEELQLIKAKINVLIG
Vc quorum ag-2: induces V. cholerae light production without autoinducers | shares compounds with Vc quorum ag-1 | V. cholerae BH1578 lux reporter, luminescence, 6 h | activation, % at 50 µM | 620 tested, under 10 active; call rule not given here
HeLa tox: HeLa cell viability loss at 24 h; shares compounds with Vc quorum ag-1; CellTiter-Glo ATP luminescence; activity change, negative = cytotoxicity, % at 35 µM; 25 tested, under 10 active; AID 624140;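 active = signal drop with fitted half-maximal concentration at or below twice the highest valid dose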
* marks the source's active call; other numbers are inactive results; i = inactive; · = no result shown. A selection: hits, their analogues and other compounds. The true share with any hit is near 1.8%.

SMILES	Vc quorum ag-1	PrPC TRFRET	CCHF vOTU inh	VHR inh abs	Yp Topo-I inh	MazEF act	Vc quorum ag-2	others
CCc1ccc(OCCNC(=O)c2cccs2)cc1	·	-0.2	12.0	11.3	11.5	-0.6	i
COC(=O)C[C@H]1CC[C@@H](NC(=O)Nc2cccc(OC)c2)[C@@H](CO)O1	·	-2.0	0.1	·	·	·	·
CCn1c(COc2cccc(C)c2)nnc1SCC(=O)Nc1cccc(C(=O)O)c1	i	-2.2	6.8	14.6	-5.5	-1.4	·
Cc1ccc(C)c(S(=O)(=O)Nc2ccc(-n3cnnn3)cc2)c1	36.7*	·	·	·	-2.1	5.1	-0.1
CCCOC(=O)c1ccc(NC(=O)CCC(=O)OCC)cc1	12.5	3.4	-3.9	-10.8	2.1	3.3	0.3
CC(C)(C)Cc1nc(-c2ccccn2)no1	14.3	-1.1	-0.4	-0.2	-4.5	-2.5	0.3
COc1ccc(S(=O)(=O)Nc2ccc(S(=O)(=O)N3CCOCC3)cc2)cc1C	17.9*	-5.8	18.3	-22.3	-2.4	7.0	0.4
COC(C(=O)Nc1ccccc1C(=O)N1CCOCC1)c1ccccc1 (centres undefined)	10.8	0.5	3.8	-4.4	3.4	6.3	-0.3
Cc1ccc(C)c(N2CCN(C(C(=O)NC3CCCC3)c3ccco3)CC2)c1 (centres undefined)	·	0.0	18.0	·	·	·	·
COc1cc(NC(=O)Cc2cccs2)ccc1-n1cnnn1	19.9	1.3	7.5	-13.2	-4.9	7.0	5.1
Oc1ccc2ccccc2c1C=NN1CCN(Cc2ccc(Cl)cc2)CC1	·	-0.8	1.1	·	·	·	·
CCCc1ccc2oc(C(=O)N(Cc3ccncc3)CC3CCCO3)c(C)c2c1 (centres undefined)	12.5	9.8	2.4	-1.6	34.3	-3.5	0.4
CCn1nnnc1NCc1cccn1C	-0.3	2.0	14.8	31.3	2.2	2.1	·	HeLa tox=-1.3
CCCn1nnnc1NCc1ccc(N(CC)CC)cc1	·	1.1	0.1	-16.1	-2.9	554.9*	i	HeLa tox=-3.4
Cc1ccccc1Cn1cc(COC(=O)N2CCOCC2)nn1	·	-8.4	0.6	·	·	·	·
COc1ccc2c(c1)CCC(C)N2S(=O)(=O)c1ccc(C2CNC(=O)C2)cc1 (centres undefined)	20.5	8.4	7.5	-0.1	0.3	3.7	0.4
O=C(NC1CCCCN(Cc2ccc(Cl)cc2)C1=O)c1c(F)cccc1F (centres undefined)	·	14.6	0.4	·	·	·	·
Cc1nn(CC(O)CN2c3ccccc3Sc3ccccc32)c(C)c1Br (centres undefined)	25.0*	-1.4	3.6	-10.8	1.0	-6.2	-0.2
Cn1cc(CN2CCC(n3nccc3NC(=O)C3CCCC3)CC2)cn1	2.5	-3.9	10.6	18.8	1.0	-0.3	·
Cc1ccc(NC(=S)NCCc2c[nH]c3ccccc23)cc1	16.7*	5.5	-6.1	5.4	-11.4	-2.5	0.1
C[C@H]1CN([C@@H](C)CO)C(=O)c2cc(-c3cccc(C#N)c3)cnc2O[C@H]1CN(C)C(=O)c1ccccn1	-0.4	-5.3	-8.0	·	10.9	10.4	·
O=C(c1ccc(C(=O)N2CCOCC2)nc1)N1CCOCC1	16.7*	-3.0	0.5	13.4	-3.1	8.5	-0.1
CC1CCCN(C(=O)Cn2c(-c3nonc3N)nc3ccccc32)C1 (centres undefined)	14.3	1.1	17.8	8.5	0.4	7.0	0.7
O=C(OC1CCN(c2ncc(C(F)(F)F)cc2Cl)CC1)c1ccc(Cl)cc1	12.5	3.5	-4.8	10.5	-2.3	1.2	-0.2
Cc1ccc2nc(SCc3nnc(-c4ccccc4Br)o3)[nH]c2c1	12.5	4.0	5.6	17.2	7.7	-2.1	0.3
SMILES	Vc quorum ag-1	PrPC TRFRET	CCHF vOTU inh	VHR inh abs	Yp Topo-I inh	MazEF act	Vc quorum ag-2	others
CN(C(=O)c1ccccc1OCc1ccc(F)cc1)c1c(N)n(Cc2ccccc2)c(=O)[nH]c1=O	5.0	-8.7	15.6	·	8.3	-1.8	·
O=C(CSc1nnc(COc2ccc(Cl)cc2)o1)Nc1nccs1	-5.9	-4.2	5.9	·	1.5	1.8	·
Nc1ncnc2c1ncn2[C@@H]1O[C@H](COP(=O)(O)O)[C@@H](O)[C@H]1O	-2.8	1.0	2.1	25.1	-11.0	6.2	·
NC(=NC(=O)/C=C/c1ccccc1Br)N(CC#Cc1ccccc1)CC#Cc1ccccc1	·	0.3	·	·	·	·	·
O=C(O)CN1C(=O)C2C3CC(C2C1=O)C1C(c2ccccc2)c2sc(=O)[nH]c2SC31 (centres undefined)	-0.1	0.7	-3.6	-7.2	2.6	-7.3	·
CC(=O)Nc1ccc(S(=O)(=O)Nc2ccc(N3CCOCC3)cc2)cc1	i	2.6	2.5	10.5	-2.6	1.5	·
COc1ccc(C2NC(=O)NC(C)=C2C(=O)OC2CCC(C)CC2)cc1 (centres undefined)	-0.3	0.5	-1.9	20.7	44.0	2.7	·
CCC1(CC)NC(=O)N(CC(=O)OCC(=O)NC(=O)c2ccc(Cl)cc2)C1=O	-0.4	6.9	6.3	-10.7	-3.6	-15.3	·
Cc1cc(C)cc(NC(=O)N2CCN(Cc3nc4ccccc4c(=O)[nH]3)CC2)c1	·	-8.6	-0.4	·	·	·	·
O=C(CN1C(=O)CSC1=O)NC1CCCCC1	16.7*	-7.9	1.5	8.8	1.7	3.8	3.4
Cc1ccccc1-n1nnnc1-c1ccccc1	26.8	-2.2	4.8	11.9	-4.7	4.1	0.1
Cc1onc(-c2ccc(Cl)cc2)c1-c1ccn(S(=O)(=O)c2ccccc2)n1	·	15.8	23.0	·	·	·	·
CC(=O)Nc1ccc(S(=O)(=O)NCCC(=O)OCC(=O)c2cc(C)ccc2C)cc1	14.3	5.2	-5.6	·	9.1	-3.0	0.0
Cc1ccc(C)c(S(=O)(=O)Nc2ccc(O)cc2)c1	i	-1.3	4.1	29.0	-8.8	1.1	·
O=C(O)c1cc(C(=O)O)cc(-c2ccc(/C=c3/sc4nc5ccccc5n4c3=O)o2)c1	·	·	·	10.3	·	-45.1	·
O=C1c2ccccc2C(=O)N1OCc1cccc(Cl)c1	i	8.2	-3.4	-27.7	-7.4	-1.2	·
Cc1ccc(CN2CCC(n3nccc3NC(=O)c3ccccc3C)CC2)o1	0.1	-8.4	-7.9	5.9	1.0	2.4	·
Cc1ccc(N2C(=O)C(CN(C)C)C2c2ccccc2)cc1 (centres undefined)	16.7*	-5.9	-3.2	20.2	-4.0	-3.4	2.1
CC(C)Oc1ccc(C(=O)Nc2cc(S(=O)(=O)N3CCOCC3)ccc2N2CCOCC2)cc1	1.8	11.7	2.6	·	2.4	2.0	-0.1
Cc1ccc(S(=O)(=O)NCCC(=O)OCC(=O)N(Cc2ccccc2)C(C)(C)C)cc1C	12.5	-7.8	-1.4	·	26.5	-3.1	0.2
COc1ccc(-c2noc(CCC(=O)N3CCN(c4cccc(C(F)(F)F)c4)CC3)n2)cc1	25.0*	-1.4	13.7	28.6	-5.2	-2.6	0.5
CC(=O)Nc1ccc(N2CCCC2)cc1	25.0	-16.4	24.2	0.3	-14.8	-10.8	0.0
C[C@@H]1CN([C@@H](C)CO)C(=O)CCCn2nncc2CO[C@H]1CN(C)S(=O)(=O)c1cn(C)cn1	-1.0	-6.5	-0.7	·	4.5	0.5	·
O=S1(=O)c2ccc(Br)cc2OC[C@H](Cc2ccccc2)N1Cc1cn(Cc2ccc(Br)cc2)nn1	·	7.8	-2.8	·	·	·	·
